In publication PMC5540273 (PLoS ONE, 2017):

Tested on: CDK3
Details: concentration: 1 μM, replicates: in singlicate; n = 1
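Also: KINOMEscan kinase panel screen.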

SMILES	%Inh [%]
O=C(Nc1n[nH]c2nc(-c3ccccc3)ccc12)C1CC1 [SB-708999]	35
CN(c1ccc(NC(=O)Nc2cccc(Cl)c2)cc1)c1ccnc(N)n1.Cl [GW830707]	0
CN(C)CCOc1ccc(-c2cc(-c3ccc(Cl)c(O)c3)c(-c3ccncc3)[nH]2)cc1.Cl.Cl [SB-684387]	0
Cc1ccc(Nc2ccnc(Nc3ccc(C)c(F)c3)n2)cc1O.Cl [GW582868]	0
CN(c1ccc(NC(=O)N2CCN(CCCN3CCOCC3)CC2)cc1)c1ccnc(Nc2ccc(CS(C)(=O)=O)cc2)n1.Cl [GW830899]	18
Nc1ncnc2scc(-c3ccc(NC(=O)Cc4cc(F)ccc4F)cc3)c12.O=C(O)C(F)(F)F [SB-731254-M]	0
CC(C)c1nc(-c2cccc(NS(=O)(=O)c3c(F)cccc3F)c2)c(-c2ccnc(Nc3ccc(N4CCOCC4)nc3)n2)s1.Cl [GSK1723980]	99.7
Cl.N#CCc1ccc(Nc2nccc(Nc3ccc(Oc4ccccc4)cc3)n2)cc1 [GW639905]	4
CNc1nccc(-c2ccc3c(N)n[nH]c3c2)n1 [GSK2206003]	19
COC(=O)Nc1nc2ccc(Oc3ccc(NC(=O)Nc4cc(C(F)(F)F)ccc4F)cc3)cc2[nH]1.Cl [GW654607]	18
O=C(O)C(F)(F)F.O=c1[nH]ccc2nc(N[C@@H]3CCNC3)nc(Nc3cc(Cl)cc(Cl)c3)c12 [GSK2188764]	30
Cl.O=C(Nc1ccc(Oc2ccc3[nH]c(NC(=O)c4ccco4)nc3c2)cc1)Nc1cc(C(F)(F)F)ccc1F [GW683134]	9
c1ccc(Oc2ccc(Nc3ccnc4cc(-c5ccc(CN6CCCCC6)o5)ccc34)cc2)nc1 [GW567143]	7
NCCC(NC(=O)c1cc(Br)c(-c2ccnc3[nH]ccc23)s1)c1ccccc1.O=C(O)C(F)(F)F.O=C(O)C(F)(F)F (stereo not drawn) [GSK1307810]	6
COc1ccc(NC(=O)c2ccoc2)cc1-c1ccc(C(=O)NCC2CC2)cc1 [GW810437]	2
CCn1c(-c2nonc2N)nc2c(-c3ccccc3)ncc(OCCCN)c21.O=C(O)C(F)(F)F.O=C(O)C(F)(F)F [GSK260205]	0
CS(=O)(=O)c1cccc(CNc2nc(Nc3ccc4c(c3)CCC(=O)N4)ncc2C(F)(F)F)c1	12
O=C(Nc1c(F)cccc1F)c1cc(C(=O)c2ccccc2F)c[nH]1 [GSK1326180]	16
O=C(Nc1n[nH]c2nc(-c3cccc(O)c3)ccc12)C1CC1 [SB-711805]	49
Cc1ccc(O)cc1Nc1ccnc2ccc(C(C)(C)C)cc12 [GW856805]	0
Cc1cccc(Nc2nc(NCCN)ncc2C(N)=O)c1 [GSK1292139]	5
Cn1cc(-c2ccc3c(c2)CCN3C(=O)Cc2cc(F)cc(C(F)(F)F)c2)c2c(N)ncnc21 [GSK2635225]	4
Cn1cc(-c2cnc(N)c3c(-c4ccc5c(c4)CCN5C(=O)Cc4ccccc4)csc23)cn1 [GSK2593074]	1
CC(C)c1nc(-c2ccc(F)c(NS(=O)(=O)c3c(F)cccc3F)c2)c(-c2ccnc(Nc3ccc(N4CCOCC4)nc3)n2)s1 [GSK1804250]	35
CC(C)NCC(Cc1ccccc1)NC(=O)c1cc(Br)c(-c2ccnc3[nH]ccc23)s1.Cl.Cl (stereo not drawn) [GSK1383281]	0
COc1cccc(CC(=O)N2CCc3cc(-c4cn(C)c5ncnc(N)c45)ccc32)c1 [GSK2608899]	12
N#Cc1cnc2cc(-c3cnc(CNCCN4CCOCC4)s3)ccc2c1Nc1ccc(Oc2ccccc2)cc1 [GW664114]	7
COc1cccc2c(-c3ccncc3)c(-c3ccc(F)cc3)nn12 [GW468513]	6
COc1cccc(NC(=O)NCCNc2ccnc(Nc3ccc(F)cc3)n2)c1 [GSK1379879]	0
Nc1ncc(-c2ccc3nccc(-c4ccncc4)c3c2)cc1S(=O)(=O)N1CCCCC1 [GSK1693850]	7

Tested on: CDK4-cyclinD1
Details: concentration: 1 μM, replicates: in singlicate; n = 1

SMILES	%Inh [%]
O=C(Nc1n[nH]c2nc(-c3ccccc3O)ccc12)C1CC1 [SB-711880]	25
N#CC1(c2cccc(C(=O)Nc3cccc(Oc4ccc5nc(NC(=O)C6CC6)sc5n4)c3)c2)CC1	15
Cl.Cl.NCC(NC(=O)c1cc(-c2cccnc2)c(-c2ccnc3[nH]ccc23)s1)c1ccccc1 (stereo not drawn) [GSK1323434]	39
COc1cccc(C2=C(Nc3cccc(O)c3)C(=O)NC2=O)c1 [SB-390771]	0
Fc1cc(Cl)ccc1Nc1ccnc2cc(-c3ccc(CN4CCSCC4)o3)ccc12 [GW560106]	35
O=C(O)C(F)(F)F.O=c1[nH]ccc2nc(N[C@@H]3CCNC3)nc(Nc3ccc4c(c3)S(=O)(=O)CC4)c12 [GSK2181306]	90.6
Cc1ccccc1CC(=O)N1CCc2cc(-c3cn(C)c4ncnc(N)c34)ccc21 [GSK2603346]	0
O=C(Nc1n[nH]c2nc(-c3ccccc3)ccc12)C1CC1 [SB-708999]	61
CN(c1ccc(NC(=O)Nc2cccc(Cl)c2)cc1)c1ccnc(N)n1.Cl [GW830707]	57
CN(C)CCOc1ccc(-c2cc(-c3ccc(Cl)c(O)c3)c(-c3ccncc3)[nH]2)cc1.Cl.Cl [SB-684387]	9
Cc1ccc(Nc2ccnc(Nc3ccc(C)c(F)c3)n2)cc1O.Cl [GW582868]	0
CN(c1ccc(NC(=O)N2CCN(CCCN3CCOCC3)CC2)cc1)c1ccnc(Nc2ccc(CS(C)(=O)=O)cc2)n1.Cl [GW830899]	0
Nc1ncnc2scc(-c3ccc(NC(=O)Cc4cc(F)ccc4F)cc3)c12.O=C(O)C(F)(F)F [SB-731254-M]	0
CC(C)c1nc(-c2cccc(NS(=O)(=O)c3c(F)cccc3F)c2)c(-c2ccnc(Nc3ccc(N4CCOCC4)nc3)n2)s1.Cl [GSK1723980]	96.2
Cl.N#CCc1ccc(Nc2nccc(Nc3ccc(Oc4ccccc4)cc3)n2)cc1 [GW639905]	0
CNc1nccc(-c2ccc3c(N)n[nH]c3c2)n1 [GSK2206003]	7
COC(=O)Nc1nc2ccc(Oc3ccc(NC(=O)Nc4cc(C(F)(F)F)ccc4F)cc3)cc2[nH]1.Cl [GW654607]	0
O=C(O)C(F)(F)F.O=c1[nH]ccc2nc(N[C@@H]3CCNC3)nc(Nc3cc(Cl)cc(Cl)c3)c12 [GSK2188764]	38

SMILES	%Inh [%]
Cl.O=C(Nc1ccc(Oc2ccc3[nH]c(NC(=O)c4ccco4)nc3c2)cc1)Nc1cc(C(F)(F)F)ccc1F [GW683134]	0
c1ccc(Oc2ccc(Nc3ccnc4cc(-c5ccc(CN6CCCCC6)o5)ccc34)cc2)nc1 [GW567143]	0
NCCC(NC(=O)c1cc(Br)c(-c2ccnc3[nH]ccc23)s1)c1ccccc1.O=C(O)C(F)(F)F.O=C(O)C(F)(F)F (stereo not drawn) [GSK1307810]	38
COc1ccc(NC(=O)c2ccoc2)cc1-c1ccc(C(=O)NCC2CC2)cc1 [GW810437]	0
CCn1c(-c2nonc2N)nc2c(-c3ccccc3)ncc(OCCCN)c21.O=C(O)C(F)(F)F.O=C(O)C(F)(F)F [GSK260205]	0
CS(=O)(=O)c1cccc(CNc2nc(Nc3ccc4c(c3)CCC(=O)N4)ncc2C(F)(F)F)c1	0
O=C(Nc1c(F)cccc1F)c1cc(C(=O)c2ccccc2F)c[nH]1 [GSK1326180]	33
O=C(Nc1n[nH]c2nc(-c3cccc(O)c3)ccc12)C1CC1 [SB-711805]	20
Cc1ccc(O)cc1Nc1ccnc2ccc(C(C)(C)C)cc12 [GW856805]	12
Cc1cccc(Nc2nc(NCCN)ncc2C(N)=O)c1 [GSK1292139]	0
Cn1cc(-c2ccc3c(c2)CCN3C(=O)Cc2cc(F)cc(C(F)(F)F)c2)c2c(N)ncnc21 [GSK2635225]	0
CC(C)c1nc(-c2ccc(F)c(NS(=O)(=O)c3c(F)cccc3F)c2)c(-c2ccnc(Nc3ccc(N4CCOCC4)nc3)n2)s1 [GSK1804250]	26
CC(C)NCC(Cc1ccccc1)NC(=O)c1cc(Br)c(-c2ccnc3[nH]ccc23)s1.Cl.Cl (stereo not drawn) [GSK1383281]	0
COc1cccc(CC(=O)N2CCc3cc(-c4cn(C)c5ncnc(N)c45)ccc32)c1 [GSK2608899]	0
N#Cc1cnc2cc(-c3cnc(CNCCN4CCOCC4)s3)ccc2c1Nc1ccc(Oc2ccccc2)cc1 [GW664114]	0
COc1cccc2c(-c3ccncc3)c(-c3ccc(F)cc3)nn12 [GW468513]	27
COc1cccc(NC(=O)NCCNc2ccnc(Nc3ccc(F)cc3)n2)c1 [GSK1379879]	9
Nc1ncc(-c2ccc3nccc(-c4ccncc4)c3c2)cc1S(=O)(=O)N1CCCCC1 [GSK1693850]	9
